Experimental findings from the supplement of paper PMC7156485 are described below.

Each structure is given as a SMILES string. Where “and” joins values, the source holds several entries; their conditions need not be identical. Identical values can stand only once. Unmarked numbers belong to inactive results.
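Also: TDF is a line of transformed human dermal fibroblasts of mesenchymal origin.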

For the assay, the system named is TDF. Put plainly: H1.0 immunofluorescence intensity relative to DMSO (% of DMSO); higher = stronger H1.0 induction, active = 120 or more. The conditions noted are these: concentration: 10 µM; 24 h. The essentials: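 Cells were seeded at 800 per well in 384-well plates with RPMI containing 10% FBS; both HCC1569 and TDF lines were used. Compounds were added at 10 µM for 24 h at 37 °C, in triplicate, before fixation in 3.7% formaldehyde and staining with a rabbit anti-H1.0 antibody, an AlexaFluor 647 secondary and DAPI. H1.0 nuclear intensity or cell number is reported as percent of the plate control using the median of replicates, and HCC1569 values were smoothed for positional effects.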
For `COc1cc2c3cc1Oc1c(OC)c(OC)cc4c1C(Cc1ccc(O)c(c1)Oc1ccc(cc1)CC3N(C)CC2)N(C)CC4.Cl.Cl` (stereo not given), the H1.0 immunofluorescence intensity was 104.
`CCOC(=O)c1ncn2c1CN(C)C(=O)c1cc(F)ccc1-2` [Flumazenil]: the H1.0 immunofluorescence intensity is 98.2.
Regarding `CC1CCC2(C(=O)O)CCC3(C)C(=CCC4C5(C)CCC(O)C(C)(C)C5CCC43C)C2C1C` (stereo not given) [Ursolic acid], the H1.0 immunofluorescence intensity was 97.5.
The result for `CCCCCC(O)C=CC=CC=CC(O)CC=CCCCC(=O)O` (stereo not given) reads 94.8; that for `Nc1nc(Cl)nc2c1ncn2C1OC(CO)C(O)C1O` (stereo not given) [2-Chloroadenosine], 87.8; that for `Clc1ccc(CON=C(Cn2ccnc2)c2ccc(Cl)cc2Cl)c(Cl)c1` [Oxiconazole], 98.4.
As to `Cc1nc2sccn2c(=O)c1CCN1CCC(=C(c2ccc(F)cc2)c2ccc(F)cc2)CC1` [Ritanserin], the H1.0 immunofluorescence intensity is 88.8.
Then `CCCCCC=CCC(O)C=CC=CC=CC(O)CCCC(=O)O` (stereo not given) [Leukotriene B4], with 93.3; and `O=C(O)c1cn(C2CC2)c2cc(N3C[C@@H]4C[C@H]3CN4)c(F)cc2c1=O`, with 91.9.
Turning to `Nc1ncnc2c1ncn2C1OC(CO)C(O)C1O` (stereo not given) [Adenosine], the H1.0 immunofluorescence intensity was 92.7.
For `C[N+]1(C)CCCC1C(=O)[O-].Cl` (stereo not given), the H1.0 immunofluorescence intensity is 95.9.
For the compound `O=C1CCc2cc(OCCCCc3nnnn3C3CCCCC3)ccc2N1` [Cilostazol], the H1.0 immunofluorescence intensity was 90.2.
The result for `CCN(CC)CCCC(C)Nc1ccnc2cc(Cl)ccc12` (stereo not given) [Chloroquine] reads 98.2; that for `O=C1c2c(O)cc(O)cc2OC(c2ccc(O)c(O)c2)C1O` (single isomer, unassigned; (+)) [(+)-Taxifolin], 105.
Then `Cc1ccc(-c2n[nH]c3c2C(c2cccc(O)c2)N(c2ccc(C(=O)O)cc2)C3=O)cc1` (stereo not given), with 95.
Then `Cn1cnc2c(F)c(Nc3ccc(Br)cc3Cl)c(C(=O)NOCCO)cc21`, with 93.3.
With `NCC1CCC(C(=O)O)CC1` (stereo not given) [Tranexamic acid], the H1.0 immunofluorescence intensity is 87.9.
Then `CCN1CCCC1CNC(=O)c1c(O)c(Cl)cc(Cl)c1OC.O=C(O)C(O)C(O)C(=O)O` [S(+)-Raclopride L-tartrate], with 90.3; and `NC(=O)C(=O)[O-].[Na+]` [Sodium Oxamate], with 94.
Then `CCCCCCC=CCCCCCCCC(=O)O` [9(Z)-Hexadecenoic acid], with 97.9; and `CS(=O)(=O)CCNCc1nc(-c2ccc3ncnc(Nc4ccc(OCc5cccc(F)c5)c(Cl)c4)c3c2)cs1.Cl.Cl`, with 99.4.
The result for `CCCCCCCCCCCCCCCCCC(=O)OC(CC(=O)O)C[N+](C)(C)C.[Cl-]` (racemic) [DL-Stearoylcarnitine chloride] reads 136 (active); that for `CCC=CCC=CCC=CCC=CCCCCC(=O)O.[Na]` [6(Z), 9(Z), 12(Z), 15(Z)-Octadecatetraenoic acid], 106; that for `CN(C)CCCOc1nn(Cc2ccccc2)c2ccccc12` [Benzydamine], 104.
For `CS(=O)(=O)c1ccc(-c2cc(Br)sc2-c2ccc(F)cc2)cc1`, the H1.0 immunofluorescence intensity is 96.8.
`CCCCCCCCCCCC=CCC=CCCCC(=O)O` [5(Z), 8(Z)-Eicosadienoic acid]: the H1.0 immunofluorescence intensity was 99.9.
`Cl.Cl.NCCC(=O)NCCc1cnc[nH]1` [Carcinine dihydrochloride]: the H1.0 immunofluorescence intensity was 94.6.
The result for `COc1ccc2c(c1OC)N=C(NC(=O)c1cccnc1)N1CCN=C21` reads 94.1; that for `CSC(=N)N.CSC(=N)N.O=S(=O)(O)O` [S-Methylisothiourea hemisulfate], 93.5.
The result for `Nc1ncnc2n[nH]c(Nc3ccc(F)cc3)c12` [MNK1 Inhibitor] reads 88.8.
Turning to `COc1cccc(-c2cc(=O)c3ccccc3o2)c1N`, the H1.0 immunofluorescence intensity was 85.6 and 92.6 and 87.8.
Then `COc1ccc(CC(=O)NC(N=C(NC#N)Nc2cccc3ncccc23)C(C)(C)C)cc1OC` (stereo not given), with 93.5.
The result for `CCCCCCCCCCCCCCCC(=O)C(F)(F)F` reads 93.3; that for `Cn1cc(C2=C(c3cn(CCCSC(=N)N)c4ccccc34)C(=O)NC2=O)c2ccccc21`, 113.
The result for `CC1=CC(=O)c2ccccc2C1=O` [Menadione] reads 106; that for `Cc1ccc(C)c(OCCCC(C)(C)C(=O)O)c1` [Gemfibrozil], 91.8; that for `Cc1ccccc1C(OCCN(C)C)c1ccccc1.Cl` (stereo not given) [Orphenadrine hydrochloride], 96.6.
As for `CCOC(=O)C1=C(C)NC(=S)NC1c1cccc(O)c1` (stereo not given) [Monastrol], the H1.0 immunofluorescence intensity is 100.
Consider `NC(=O)c1ccc(-c2nc(-c3ccc4c(c3)OCCO4)c(-c3ccccn3)[nH]2)cc1`, for which the H1.0 immunofluorescence intensity was 94.2.
The result for `NC(=O)N1C(=O)/C(=C(\O)c2cccs2)c2cc(Cl)ccc21` reads 94.8.
